Test results published in PubChem BioAssay (NCI).
Compounds without any hit were thinned out: in the full panel of roughly 79,000, 15% have a hit. Activity calls are given as the source filed them. No stated cut-off is given here; in the data, active means growth inhibition above about 70%; inactive means the rest.

Experiments:
[1] = NCI Yeast Anticancer Drug Screen. Data for the rad50 strain (AID 155);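 further: 0% = growth of vehicle-only cultures of the same strain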; conditions: S. cerevisiae rad50 strain growth inhibition, stronger effect = higher value
In short: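 Yeast carrying a defined DNA repair defect were exposed to test compounds, and growth was compared with vehicle-treated controls to give percent inhibition.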

[2] = NCI Yeast Anticancer Drug Screen. Data for the mec2-1 strain (AID 157); conditions: S. cerevisiae mec2-1 strain, stronger effect = higher value
In short: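 Each compound was tested on mec2-1 yeast, a strain altered in DNA damage repair or cell cycle control. Growth inhibition is reported relative to vehicle.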

[3] = NCI Yeast Anticancer Drug Screen. Data for the sgs1 mgt1 strain (AID 161);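 further: 0% = growth of cultures given vehicle only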; conditions: S. cerevisiae sgs1 mgt1 strain, stronger effect = higher value
In short: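 Mutant yeast exposed to compound; growth scored against vehicle-only wells.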

[4] = NCI Yeast Anticancer Drug Screen. Data for the cln2 rad14 strain (AID 165);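 further: 0% = growth equal to vehicle treated cultures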; conditions: S. cerevisiae cln2 rad14 strain, stronger effect = higher value
In short: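 Test compounds were added to cln2 rad14 yeast cultures; inhibition of growth was then determined by comparison with vehicle treatment.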

[5] = NCI Yeast Anticancer Drug Screen. Data for the bub3 strain (AID 167); conditions: S. cerevisiae bub3 mutant strain, stronger effect = higher value
In short: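 Compounds were applied to a genetically altered yeast strain carrying a cell-cycle control defect. Growth inhibition was scored against vehicle-treated controls.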

[6] = NCI Yeast Anticancer Drug Screen. Data for the mlh1 rad18 strain (AID 175); conditions: S. cerevisiae mlh1 rad18 strain growth inhibition, stronger effect = higher value
In short: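 Inhibition values reflect reduced growth of mutant yeast versus vehicle-treated controls following compound exposure; the mutations affect DNA damage repair.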

[7] = at 5.0 µM (retest, dose inferred, filed as 0.5)
[8] = at 50.0 µM (retest, dose inferred, filed as 5.0)

Measured: growth inhibition

ON1CCc2c([nH]c3ccccc23)C1c1ccc(Cl)cc1 (configuration not stated)
inactive: [1]; [7] -8% | [1]; at 50.0 µM 54.5% | [2]; [7] -9% | [2]; at 50.0 µM 34.4% | [3]; [7] 1% | [4]; [7] -8% | [4]; at 50.0 µM 55.7% | [5]; [7] -6% | [5]; at 50.0 µM 40.1% | [6]; [7] -2%
active: [1]; [8] 93% | [2]; [8] 91% | [3]; [8] 98% | [3]; at 50.0 µM 85.4% | [4]; [8] 88% | [5]; [8] 96% | [6]; [8] 96% | [6]; at 50.0 µM 79.2%

c1ccc([B-](c2ccccc2)(c2ccccc2)c2ccccc2)cc1
inactive: [1]; [7] -3% | [1]; [8] -6% | [2]; [7] -4% | [2]; [8] -1% | [3]; [7] 0% | [3]; [8] -3% | [4]; [7] 4% | [4]; [8] -16% | [5]; [7] 5% | [5]; [8] 2% | [6]; [7] 1% | [6]; [8] -2%
active: [1]; at 50.0 µM 98.2% | [2]; at 50.0 µM 95% | [3]; at 50.0 µM 98.2% | [4]; at 50.0 µM 98.4% | [5]; at 50.0 µM 93.3% | [6]; at 50.0 µM 98.5%

Nc1ccc(-c2cccc(-c3ccccc3)c2)cc1
inactive: [1]; [7] -8% | [2]; [7] -11% | [3]; [7] -11% | [4]; [7] -40% | [5]; [7] -15% | [6]; [7] -27%
active: [1]; [8] 94% | [1]; at 50.0 µM 98% | [2]; [8] 94% | [2]; at 50.0 µM 97.7% | [3]; [8] 97% | [3]; at 50.0 µM 96.2% | [4]; [8] 96% | [4]; at 50.0 µM 98.7% | [5]; [8] 97% | [5]; at 50.0 µM 98.3% | [6]; [8] 97% | [6]; at 50.0 µM 97.6%

O=C(Nc1ccc(C2=NCCN2)cc1)c1cc(C(=O)Nc2ccc(C3=NCCN3)cc2)cc(C(=O)Nc2ccc(C3=NCCN3)cc2)c1
inactive: [1]; [7] 37% | [2]; [7] 5% | [3]; [7] 16% | [4]; [7] 13% | [4]; [8] 62% | [5]; [7] 23% | [6]; [7] 25%
active: [1]; [8] 96% | [1]; at 50.0 µM 99% | [2]; [8] 94% | [2]; at 50.0 µM 99% | [3]; [8] 95% | [3]; at 50.0 µM 98.8% | [4]; at 50.0 µM 90.1% | [5]; [8] 99% | [5]; at 50.0 µM 98.8% | [6]; [8] 98% | [6]; at 50.0 µM 99%

O=C(O)c1ccc(NC(c2ccccc2)c2ccc3cccnc3c2O)cc1 (configuration not stated)
inactive: [1]; [7] -12% | [2]; [7] 2% | [3]; [7] -8% | [4]; [7] -40% | [5]; [7] -3% | [6]; [7] 9%
active: [1]; [8] 98% | [1]; at 50.0 µM 98.2% | [2]; [8] 98% | [2]; at 50.0 µM 98% | [3]; [8] 98% | [3]; at 50.0 µM 97.8% | [4]; [8] 95% | [4]; at 50.0 µM 97.5% | [5]; [8] 98% | [5]; at 50.0 µM 97.7% | [6]; [8] 98% | [6]; at 50.0 µM 98.2%

CCCCCCCCCCCCCCCCN[Si](NCCCCCCCCCCCCCCCC)(NCCCCCCCCCCCCCCCC)NCCCCCCCCCCCCCCCC
active: [1]; [7] 97% | [1]; [8] 96% | [1]; at 50.0 µM 85.5% | [2]; [7] 99% | [2]; [8] 96% | [2]; at 50.0 µM 83.4% | [3]; [7] 99% | [3]; [8] 96% | [3]; at 50.0 µM 88.2% | [4]; [7] 98% | [4]; [8] 95% | [4]; at 50.0 µM 85.5% | [5]; [7] 99% | [5]; [8] 97% | [5]; at 50.0 µM 86% | [6]; [7] 97% | [6]; [8] 95% | [6]; at 50.0 µM 83.9%

COC(=O)/C(C(C)=O)=C(\OC(C)=O)c1ccc(OC)c(OC)c1
active: [1]; [8] 80% | [1]; at 50.0 µM 93.5% | [2]; [8] 93% | [2]; at 50.0 µM 91% | [3]; [8] 88% | [4]; [8] 85% | [4]; at 50.0 µM 95.5% | [5]; [8] 86% | [5]; at 50.0 µM 98.1% | [6]; [8] 91%
inactive: [1]; [7] -14% | [2]; [7] -11% | [3]; [7] -5% | [3]; at 50.0 µM 46.2% | [4]; [7] -11% | [5]; [7] -2% | [6]; [7] -19% | [6]; at 50.0 µM 60%

CCCCC(CC)CNc1ncnc2c1cnn2C (configuration not stated)
active: [1]; [8] 92% | [2]; [8] 91% | [3]; [8] 94% | [3]; at 50.0 µM 91.7% | [4]; [8] 89% | [5]; [8] 96% | [6]; [8] 96%
inactive: [1]; [7] 1% | [1]; at 50.0 µM 36.7% | [2]; [7] -3% | [2]; at 50.0 µM -1.45% | [3]; [7] 1% | [4]; [7] -10% | [4]; at 50.0 µM 20.9% | [5]; [7] 0% | [5]; at 50.0 µM 48.4% | [6]; [7] 14% | [6]; at 50.0 µM 32.8%

O=[N+]([O-])c1ccc(-c2nc(/C=N/N3CCCCC3)cs2)o1
inactive: [1]; [7] 12% | [1]; [8] 57% | [1]; at 50.0 µM 69.7% | [2]; [7] 1% | [2]; [8] 26% | [2]; at 50.0 µM 43.5% | [3]; [7] 17% | [4]; [7] -7% | [4]; [8] 32% | [4]; at 50.0 µM 42.4% | [5]; [7] -1% | [5]; [8] 3% | [5]; at 50.0 µM 15.2% | [6]; [7] 16% | [6]; [8] 64% | [6]; at 50.0 µM 66.5%
active: [3]; [8] 76% | [3]; at 50.0 µM 84.5%
